The full ranking holds about 140,000 sequences; the median of “enrichment ratio after two sorts for PhoP signalling” is about 0, and the highest 2% start at about 11. This excerpt belongs to a sample that is enriched for the highest values.

B1: PhoQ; a variant is named by its letters at X, in order, P23837 (parent)
chain: MKKLLRLFFPLSLRVRFLLATAAVVLVLSLAYGMVALIGYSVSFDKTTFRLLRGESNLFYTLAKWENNKLHVELPENIDKQSPTMTLIYDENGQLLWAQRDVPWLMKMIQPDWLKSNGFHEIEADVNDTSLLLSGDHSIQQQLQEVREDDDDAEMTHSVAVNVYPATSRMPKLTIVVVDTIPVELKSSYMVWSWFIYVLSANLLLVIPLLWVAAWWSLRPIEALAKEVRELEEHNRELLNPATTRELTSLVRNLNRLLKSERERYDKYRTTLTDLTHSLKTPLXXLQXXLRSLRSEKMSVSDAEPVMLEQISRISQQIGYYLHRASMRGGTLLSRELHPVAPLLDNLTSALNKVYQRKGVNISLDISPEISFVGEQNDFVEVMGNVLDNACKYCLEFVEISARQTDEHLYIVVEDDGPGIPLSKREVIFDRGQRVDTLRPGQGVGLAVAREITEQYEGKIVAGESMLGGARMEVIFGRQHSAPKDE

The variants in the assay derive from B1. Put plainly: enrichment ratio after two sorts for PhoP signalling (ratio (wild type AVST 3.29)); higher = more functional. The settings on record: with PhoP (E. coli).
On to LYDW, for which the enrichment ratio is at most 0.25.

VILC: the enrichment ratio is 0.339.

With DWCS, the enrichment ratio was at most 0.25.

Regarding ADVT, the enrichment ratio was at most 0.25.

Take ANVT: the enrichment ratio is 15.

For ANND, the enrichment ratio is at most 0.25.

As for HFIY, the enrichment ratio is at most 0.25.

Take MIKG: the enrichment ratio was at most 0.25.

As for SCMA, the enrichment ratio came to 15.7.

For SIMA, the enrichment ratio amounted to 4.54.

On to KCMF, for which the enrichment ratio was at most 0.25.

On to SCHF, for which the enrichment ratio was at most 0.25.

For the variant SCMF, the enrichment ratio stood at 12.3.

Turning to SCVG, the enrichment ratio stood at 5.95.

Regarding SCMW, the enrichment ratio came to 6.03.

With TYMA, the enrichment ratio was determined as 1.56.

Turning to SCMV, the enrichment ratio turned out to be 9.09.

With SCIG, the enrichment ratio was determined as 3.69.

As for SCMG, the enrichment ratio turned out to be 25.9.

As to SCMI, the enrichment ratio is 27.9.

In the case of WPNL, the enrichment ratio was at most 0.25.

As to ERAD, the enrichment ratio was at most 0.25.

On to SRLT, for which the enrichment ratio is at most 0.25.

Regarding KMYN, the enrichment ratio was at most 0.25.

As to IRST, the enrichment ratio is at most 0.25.

As for LAMD, the enrichment ratio was at most 0.25.

Turning to FSHH, the enrichment ratio is at most 0.25.

On to WVRL, for which the enrichment ratio is at most 0.25.

As to YRGN, the enrichment ratio was at most 0.25.

On to TIYR, for which the enrichment ratio turned out to be 2.57.

As for IKRH, the enrichment ratio is at most 0.25.

Take VSMQ: the enrichment ratio stood at 2.71.

In the case of MNFC, the enrichment ratio was at most 0.25.

With TNAC, the enrichment ratio amounted to 3.13.

Consider LNAC, for which the enrichment ratio is at most 0.25.

For GIYS, the enrichment ratio is at most 0.25.

For GIAC, the enrichment ratio came out at 11.8.

Turning to GITE, the enrichment ratio was at most 0.25.

Consider GNAC, for which the enrichment ratio is 12.5.

Turning to GYAC, the enrichment ratio is at most 0.25.

Take MNAC: the enrichment ratio came out at 27.7.

Turning to PCAQ, the enrichment ratio was at most 0.25.

As for DTYT, the enrichment ratio is at most 0.25.

Regarding MFKP, the enrichment ratio was at most 0.25.

SQVA: the enrichment ratio was 4.56.

As to WPDN, the enrichment ratio is at most 0.25.

With HVPR, the enrichment ratio is at most 0.25.

Regarding KKRG, the enrichment ratio was at most 0.25.

Regarding QGVQ, the enrichment ratio was at most 0.25.

On to APCH, for which the enrichment ratio is at most 0.25.

For SELA, the enrichment ratio was 12.4.

With SYLI, the enrichment ratio turned out to be 0.306.

Regarding SELT, the enrichment ratio is 20.5.

On to SEWI, for which the enrichment ratio is 3.57.

For the variant SELI, the enrichment ratio turned out to be 24.6.

Regarding SEYI, the enrichment ratio amounted to 4.33.

Regarding KYAS, the enrichment ratio is at most 0.25.

Take SLAS: the enrichment ratio came out at 5.06.

As for SEAS, the enrichment ratio stood at 26.6.

With SEDT, the enrichment ratio was at most 0.25.

On to SLLI, for which the enrichment ratio was found to be 7.62.

As for KYLT, the enrichment ratio is at most 0.25.

Take WRRM: the enrichment ratio was at most 0.25.

Take YYVL: the enrichment ratio is at most 0.25.

Take IENI: the enrichment ratio was at most 0.25.

For the variant GVPH, the enrichment ratio was at most 0.25.

In the case of PCMW, the enrichment ratio was at most 0.25.

For GSWF, the enrichment ratio is at most 0.25.

With HSKP, the enrichment ratio was at most 0.25.

As for WEQY, the enrichment ratio is at most 0.25.

For the variant IRFS, the enrichment ratio was at most 0.25.

In the case of KYLS, the enrichment ratio is at most 0.25.

As to SPLS, the enrichment ratio was at most 0.25.

On to QEVT, for which the enrichment ratio was at most 0.25.

Regarding SLVT, the enrichment ratio is 0.291.

As to NEVT, the enrichment ratio was at most 0.25.

As to SQVT, the enrichment ratio was 5.85.

SFLY: the enrichment ratio is 0.911.

As to SEVT, the enrichment ratio was 16.8.

As to KYLY, the enrichment ratio was at most 0.25.

In the case of SELS, the enrichment ratio came to 20.9.

For SELY, the enrichment ratio amounted to 11.4.

Take MEVT: the enrichment ratio is 27.6.

Regarding PENI, the enrichment ratio was at most 0.25.

For PNLE, the enrichment ratio was at most 0.25.

Consider DQCP, for which the enrichment ratio is at most 0.25.

As to HGEI, the enrichment ratio was at most 0.25.

For SWKP, the enrichment ratio is at most 0.25.

On to WESM, for which the enrichment ratio was at most 0.25.

Turning to STLY, the enrichment ratio came to 13.1.

Take SENT: the enrichment ratio is 2.04.

As for SPLD, the enrichment ratio is at most 0.25.

Consider SEET, for which the enrichment ratio came out at 6.48.

Consider SELD, for which the enrichment ratio came out at 14.

Regarding SEAD, the enrichment ratio was found to be 5.48.

In the case of SEAA, the enrichment ratio was determined as 14.3.

Turning to KYLD, the enrichment ratio was at most 0.25.

With STAA, the enrichment ratio was determined as 4.26.

Regarding SPLY, the enrichment ratio was at most 0.25.

For YTLY, the enrichment ratio amounted to 1.95.

With SEAT, the enrichment ratio was 13.6.

Take DWIM: the enrichment ratio is at most 0.25.

On to NPSS, for which the enrichment ratio was at most 0.25.

In the case of FFHH, the enrichment ratio came to 0.731.

In the case of TYSH, the enrichment ratio was determined as 1.78.

With NQDR, the enrichment ratio was at most 0.25.

Turning to LYHC, the enrichment ratio was at most 0.25.

Consider YVNL, for which the enrichment ratio was at most 0.25.

Regarding RKNY, the enrichment ratio was at most 0.25.

MNMF: the enrichment ratio is at most 0.25.

Regarding FCKG, the enrichment ratio is at most 0.25.

Turning to TKNW, the enrichment ratio is at most 0.25.

ANCC: the enrichment ratio turned out to be 0.324.

On to TKNH, for which the enrichment ratio worked out at 11.4.

HKNI: the enrichment ratio was at most 0.25.

In the case of HNNH, the enrichment ratio is at most 0.25.

As for AKCC, the enrichment ratio turned out to be 15.2.

In the case of TKNI, the enrichment ratio came out at 13.3.

On to HNCC, for which the enrichment ratio was at most 0.25.

With TKCC, the enrichment ratio amounted to 13.1.

For HKNH, the enrichment ratio was at most 0.25.

For the variant MKCC, the enrichment ratio was at most 0.25.

For the variant HKCC, the enrichment ratio was at most 0.25.

KKAH: the enrichment ratio is at most 0.25.

Regarding LSQM, the enrichment ratio was at most 0.25.

As for NLVR, the enrichment ratio was at most 0.25.

SGPQ: the enrichment ratio was at most 0.25.

In the case of FWSM, the enrichment ratio was at most 0.25.

For the variant VAFK, the enrichment ratio was at most 0.25.

MYIN: the enrichment ratio was at most 0.25.

As for EPPF, the enrichment ratio is at most 0.25.

Turning to IMLD, the enrichment ratio is at most 0.25.

As to NQCC, the enrichment ratio is at most 0.25.

Take TKNM: the enrichment ratio stood at 31.9.

Take AQCC: the enrichment ratio worked out at 32.6.

Consider EQCC, for which the enrichment ratio was at most 0.25.

With HKNM, the enrichment ratio is at most 0.25.

Turning to KKNM, the enrichment ratio is at most 0.25.

As for YTTI, the enrichment ratio was at most 0.25.

TTTA: the enrichment ratio stood at 5.71.

On to TTTI, for which the enrichment ratio turned out to be 22.1.

Regarding ITTI, the enrichment ratio was at most 0.25.

Turning to GVTI, the enrichment ratio stood at 4.7.

Regarding GTTI, the enrichment ratio is 13.5.

In the case of PPTP, the enrichment ratio was at most 0.25.

Regarding NGSI, the enrichment ratio was at most 0.25.

As for GSSK, the enrichment ratio was at most 0.25.

GGSI: the enrichment ratio came to 12.3.

On to RGSI, for which the enrichment ratio is at most 0.25.

As for NISI, the enrichment ratio was at most 0.25.

Take TGSI: the enrichment ratio was determined as 19.6.

With GQSI, the enrichment ratio was at most 0.25.

For GSTG, the enrichment ratio is at most 0.25.

Turning to GSSI, the enrichment ratio worked out at 14.1.

Values taken from a collection of fitness landscapes (doi:10.1126/science.1257360).
